Where “and” joins values, the source holds several entries; their conditions need not be identical. Identical values can stand only once. Results filed as inconclusive are left out. Where a structure was tested more than once in an assay, its records may differ in their call. Calls of active or inactive are those of the source. The calls were made as follows, unless noted: active = hit-call score of the fitted dose curve at least 0.9, where 1 is the maximum; inconclusive = response in the unintended direction; inactive = score below 0.9.

In assay [1] the test system is frog Estrogen Receptor (ER), gene 398734. Put plainly: ATG_frER1_XSP2: Attagene TRANS-FACTORIAL Multi-Species (XSP2) HepG2 Assay for frog Estrogen Receptor (ER) (AID 2283821).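 Also: hits raise reporter mRNA above DMSO baseline so potency means agonist or activator.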 In short, it runs like this: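 Steps: transfect HepG2 with multiple reporter transcription units; treat with chemical for 24 h; isolate RNA, reverse-transcribe, PCR-amplify, label with 6-FAM, digest with HpaI; resolve fragments by capillary electrophoresis. Signal is scored against DMSO.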

Assay [2] relates to zebrafish Estrogen Receptor (ER2b), gene 317733. The experiment in a line: ATG_zfER2b_XSP2: Attagene TRANS-FACTORIAL Multi-Species (XSP2) HepG2 Assay for zebrafish Estrogen Receptor (ER2b) (AID 2283823).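 Also: fitted upward as reporter gain over DMSO so potency reflects activation.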 The procedure, abridged: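 Transfect HepG2 with GAL4-UAS reporter constructs; dose chemicals, 24 h; isolate RNA, RT-PCR, FAM-label, HpaI digest; capillary electrophoresis. Gain-of-signal vs DMSO.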

The test system of assay [3] is zebrafish Androgen Receptor (AR), gene 100005148. Put plainly: ATG_zfAR_XSP2: Attagene TRANS-FACTORIAL Multi-Species (XSP2) HepG2 Assay for zebrafish Androgen Receptor (AR) (AID 2283825).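 Also: hits raise reporter mRNA above DMSO so AC50 reflects agonist-type gain.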 The procedure, abridged:
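Zebrafish AR–GAL4 chimera transiently expressed with GAL4-UAS reporter in HepG2 cells, co-stimulated with 3 nM 6-alpha-fluorotestosterone and 1.5 nM norgestrel; 24 h dosing, reporter mRNA read by RT-PCR/capillary electrophoresis versus DMSO.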

Assay [4] has as its system frog Estrogen Receptor (ER2), gene 100174814. The experiment in a line: ATG_frER2_XSP2: Attagene TRANS-FACTORIAL Multi-Species (XSP2) HepG2 Assay for frog Estrogen Receptor (ER2) (AID 2283828). In short, it runs like this: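 Multiplexed transactivation in HepG2: frog estrogen receptor fused to Gal4 drives a UAS reporter. Signal is reporter mRNA after 24 h treatment.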

Assay [5] concerns the target Peroxisome proliferator-activated receptor gamma (Homo sapiens) (UniProt P37231). The experiment in a line: ATG_hPPARg_XSP2: Attagene TRANS-FACTORIAL Multi-Species (XSP2) HepG2 Assay for human Peroxisome Proliferator-activated Receptor gamma (PPARg) (AID 2283829).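 Also: actives raise reporter mRNA above DMSO so AC50 reflects PPARg activation.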 In short, it runs like this:
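Transient MRTU transfection, HepG2; TRANS format (exogenous NR-Gal4 chimeras). 24 h chemical exposure with 3 nM 6-alpha-fluorotestosterone and 1.5 nM norgestrel present. Readout: reporter mRNA via RT-PCR/CE fluorescence, up-direction vs DMSO.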

Assay [6] deals with mouse Peroxisome Proliferator-activated Receptor gamma (PPARg), Pparg (gene 19016) (UniProt P37238). The experiment in a line: ATG_mPPARg_XSP2: Attagene TRANS-FACTORIAL Multi-Species (XSP2) HepG2 Assay for mouse Peroxisome Proliferator-activated Receptor gamma (PPARg) (AID 2283830).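 Also: hits are gains in reporter mRNA above DMSO so AC50 marks activation.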 In short, it runs like this:
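HepG2 cells transiently transfected with GAL4-UAS reporter units for chimeric NR-Gal4 proteins including mouse PPARg, exposed 24 h; medium contained 3 nM 6-alpha-fluorotestosterone and 1.5 nM norgestrel. Reporter mRNA quantified by RT-PCR, HpaI digestion and capillary electrophoresis, vs DMSO.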

For assay [7], the target named is Nuclear receptor subfamily 1 group I member 2 (Mus musculus) (UniProt O54915). Put plainly: ATG_mPXR_XSP2: Attagene TRANS-FACTORIAL Multi-Species (XSP1) HepG2 Assay for mouse Pregnane X Receptor (PXR) (AID 2283831). In short, it runs like this: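 Transient HepG2 transfection, multiplexed GAL4-UAS reporters, NR-GAL4 chimeras. 24 h compound exposure. Readout: reporter mRNA, RT-PCR, fluorescent capillary electrophoresis; positive direction vs DMSO baseline.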

For assay [8], the target named is zebrafish Thyroid Hormone Receptor alpha (TRa), thraa (gene 30670) (UniProt Q98867). The experiment in a line: ATG_zfTRa_XSP2: Attagene TRANS-FACTORIAL Multi-Species (XSP1) HepG2 Assay for zebrafish Thyroid Hormone Receptor alpha (TRa) (AID 2283832).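 Also: actives raise zebrafish TRa-Gal4 reporter transcript above DMSO baseline.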 In short, it runs like this: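 Transient transfection of human HepG2 with GAL4-UAS reporter units, then 24 h chemical treatment. RNA isolated, reverse-transcribed, PCR-amplified, FAM-labelled, HpaI-digested and run on capillary electrophoresis. Gain-of-signal relative to DMSO.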

Assay [9] deals with zebrafish Peroxisome Proliferator-activated Receptor gamma (PPARg), gene 557037. The experiment in a line: ATG_zfPPARg_XSP2: Attagene TRANS-FACTORIAL Multi-Species (XSP2) HepG2 Assay for zebrafish Peroxisome Proliferator-activated Receptor gamma (PPARg) (AID 2283833).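 Also: actives increase reporter signal over DMSO so AC50 reflects activation.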 The procedure, abridged:
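Transfect HepG2 with multiplexed GAL4-UAS reporter constructs; dose chemical 24 h; isolate RNA, reverse-transcribe, PCR-amplify, label and digest reporter products; resolve by capillary electrophoresis. Activity taken as increase over DMSO.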

Assay [10] is described as follows: ATG_M_61_XSP2: Attagene TRANS-FACTORIAL Multi-Species (XSP2) HepG2 Assay for M61 Transcription Factor (Internal Marker) (AID 2283835; active = hit-call score of the fitted dose curve at least 0.9, where 1 is the maximum; inactive = score below 0.9;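 also: reporter mRNA of an internal background marker read by RT-PCR and capillary electrophoresis; active means a rise in signal above the DMSO baseline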). In short, it runs like this: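 First, HepG2 cells are transfected with reporter units under GAL4-UAS control. Next, chemicals are applied for 24 h. Then total RNA is reverse-transcribed, amplified, fluorescently labelled and sized by capillary electrophoresis, with gain of signal scored against DMSO.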

The target of assay [11] is zebrafish Thyroid Hormone Receptor beta (TRb), thrb (gene 30607) (UniProt Q9PVE4). The experiment in a line: ATG_zfTRb_XSP2: Attagene TRANS-FACTORIAL Multi-Species (XSP1) HepG2 Assay for zebrafish Thyroid Hormone Receptor beta (TRb) (AID 2283836). In short, it runs like this: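 Human liver HepG2, transient MRTU transfection (NR-Gal4 chimeras, GAL4-UAS reporters); 24 h compound exposure; total RNA → oligo(dT) RT → PCR → 6-FAM label → HpaI cut → CE fluorescence. DMSO = negative control/baseline.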

Assay [12] can be described thus: ATG_XTT_Cytotoxicity_XSP2: Cytotoxicity Assessment in the Attagene TRANS-FACTORIAL Multi-Species (XSP2) HepG2 Assay (AID 2283837). The procedure, abridged: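 HepG2 cells, transiently transfected with multiple reporter constructs, exposed to chemical for 24 h. Cell number assessed with XTT fluorescence read-out; loss of signal fitted relative to DMSO.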
The target in assay [13] is human Thyroid hormone Receptor alpha (TRa), THRA (gene 7067) (UniProt P10827). The experiment in a line: ATG_hTRa_XSP2: Attagene TRANS-FACTORIAL Multi-Species (XSP2) HepG2 Assay for human Thyroid hormone Receptor alpha (TRa) (AID 2283838). The procedure, abridged:
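HepG2 cells were transiently transfected with GAL4-UAS reporter units for chimeric human TRa-Gal4 and dosed for 24 hours, with 3 nM 6-alpha-fluorotestosterone and 1.5 nM norgestrel present. Reporter mRNA was quantified by RT-PCR, FAM labelling and capillary electrophoresis, with gain of signal fitted versus DMSO.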

Assay [14] deals with frog Thyroid hormone Receptor alpha (TRa), thra-a (gene 397942) (UniProt P15204). The experiment in a line: ATG_frTRa_XSP2: Attagene TRANS-FACTORIAL Multi-Species (XSP2) HepG2 Assay for frog Thyroid hormone Receptor alpha (TRa) (AID 2283839).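 As to AC50: AC50 reflects induction of frog TRa-driven reporter mRNA above DMSO baseline.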 In short, it runs like this:
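Read-out: fluorescent reporter-transcript fragments resolved by capillary electrophoresis after RT-PCR and HpaI cut. Human HepG2 liver cells carry a transfected frog TRα-Gal4 chimera driving a UAS reporter; 24 h exposure, DMSO baseline, positive-direction fit.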

Assay [15] deals with human Thyroid hormone Receptor beta (TRb), THRB (gene 7068) (UniProt P10828). Put plainly: ATG_hTRb_XSP2: Attagene TRANS-FACTORIAL Multi-Species (XSP2) HepG2 Assay for human Thyroid hormone Receptor beta (TRb) (AID 2283840).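 Also: actives raise reporter mRNA so potency reflects agonist-like gain of signal.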 The procedure, abridged:
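Read-out: reporter mRNA induction (RT-PCR, 6-FAM labeling, capillary electrophoresis), gain-of-signal relative to DMSO baseline. Transiently transfected HepG2 TRANS multiplex (NR-Gal4 chimeras, GAL4-UAS reporters), 24 h chemical exposure; medium contained 3 nM 6-alpha-fluorotestosterone plus 1.5 nM norgestrel.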

Assay [16] can be described thus: ATG_M_32_XSP2: Attagene TRANS-FACTORIAL Multi-Species (XSP2) HepG2 Assay for M19 Transcription Factor (Internal Marker) (AID 2283826). The procedure, abridged:
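Read-out: fluorescent reporter mRNA fragments resolved by capillary electrophoresis after RT-PCR, gain-of-signal versus DMSO baseline. Cells were human HepG2 carrying transfected multi-reporter units, exposed 24 h. Medium contained 3 nM 6-alpha-fluorotestosterone plus 1.5 nM norgestrel.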

The test system of assay [17] is turtle Thyroid Hormone Receptor, alpha (TRa), gene 101949057. The experiment in a line: ATG_trTRa_XSP2: Attagene TRANS-FACTORIAL Multi-Species (XSP1) HepG2 Assay for turtle Thyroid Hormone Receptor, alpha (TRa) (AID 2283834).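 Also: hits raise reporter mRNA over the DMSO baseline so AC50 marks activators.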 The procedure, abridged:
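Readout: reporter mRNA induction, fluorescence after RT-PCR, HpaI digestion and capillary electrophoresis. Transiently transfected HepG2, exogenous NR-Gal4 chimera driving GAL4-UAS reporter, 24 h compound exposure. Activity fitted upward relative to DMSO baseline.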

In assay [18] the test system is Sodium/Iodide Symporter (NIS), SLC5A5 (gene 6528). Put plainly: CPHEA_Stoker_NIS_Inhibition_RAIU: CPHEA's Radioactive Iodide Uptake (RAIU) Assay for Sodium/Iodide Symporter (NIS) Inhibition, Stoker and Laws Labs (AID 2283841). The procedure, abridged:
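Test chemicals, six concentrations from 0.001 to 100uM in 0.5% DMSO, were co-incubated with carrier-free 125I (final 329pM) on hNIS-HEK293T-EPA monolayers in pH 7.4 HEPES-buffered HBSS. Plates stood 2 hours at room temperature, then were washed cold and counted.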

human Thyroid hormone Receptor alpha (TRa), THRA (gene 7067), sequence (P10827 whole entry, looked up, the tested form may be a part): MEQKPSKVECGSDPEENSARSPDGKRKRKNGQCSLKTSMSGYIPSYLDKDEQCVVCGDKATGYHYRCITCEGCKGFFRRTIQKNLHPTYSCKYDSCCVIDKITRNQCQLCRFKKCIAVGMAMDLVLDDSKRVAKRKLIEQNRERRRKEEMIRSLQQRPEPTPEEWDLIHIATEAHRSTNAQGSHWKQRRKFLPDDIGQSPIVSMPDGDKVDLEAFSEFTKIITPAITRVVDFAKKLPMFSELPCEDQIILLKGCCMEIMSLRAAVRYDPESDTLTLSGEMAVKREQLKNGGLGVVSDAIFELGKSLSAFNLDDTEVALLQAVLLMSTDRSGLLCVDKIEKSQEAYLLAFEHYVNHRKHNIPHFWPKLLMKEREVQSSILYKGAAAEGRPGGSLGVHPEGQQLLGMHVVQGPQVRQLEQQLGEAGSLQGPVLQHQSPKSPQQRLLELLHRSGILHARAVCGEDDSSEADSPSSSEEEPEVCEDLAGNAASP
human Thyroid hormone Receptor beta (TRb), THRB (gene 7068), sequence (P10828 whole entry, looked up, the tested form may be a part): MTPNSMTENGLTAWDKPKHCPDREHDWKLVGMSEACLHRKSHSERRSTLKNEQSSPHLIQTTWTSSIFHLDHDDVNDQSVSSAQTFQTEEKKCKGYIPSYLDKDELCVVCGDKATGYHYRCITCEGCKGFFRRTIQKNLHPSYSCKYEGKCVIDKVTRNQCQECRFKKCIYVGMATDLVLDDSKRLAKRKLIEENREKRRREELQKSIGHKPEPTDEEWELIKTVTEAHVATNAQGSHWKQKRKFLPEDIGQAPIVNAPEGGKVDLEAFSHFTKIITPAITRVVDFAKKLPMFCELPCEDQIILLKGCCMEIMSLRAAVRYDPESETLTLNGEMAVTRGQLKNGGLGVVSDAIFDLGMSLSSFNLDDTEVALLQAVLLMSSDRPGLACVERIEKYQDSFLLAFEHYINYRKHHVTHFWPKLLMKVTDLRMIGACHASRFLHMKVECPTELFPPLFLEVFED
zebrafish Thyroid Hormone Receptor beta (TRb), thrb (gene 30607), sequence (Q9PVE4 whole entry, looked up, the tested form may be a part): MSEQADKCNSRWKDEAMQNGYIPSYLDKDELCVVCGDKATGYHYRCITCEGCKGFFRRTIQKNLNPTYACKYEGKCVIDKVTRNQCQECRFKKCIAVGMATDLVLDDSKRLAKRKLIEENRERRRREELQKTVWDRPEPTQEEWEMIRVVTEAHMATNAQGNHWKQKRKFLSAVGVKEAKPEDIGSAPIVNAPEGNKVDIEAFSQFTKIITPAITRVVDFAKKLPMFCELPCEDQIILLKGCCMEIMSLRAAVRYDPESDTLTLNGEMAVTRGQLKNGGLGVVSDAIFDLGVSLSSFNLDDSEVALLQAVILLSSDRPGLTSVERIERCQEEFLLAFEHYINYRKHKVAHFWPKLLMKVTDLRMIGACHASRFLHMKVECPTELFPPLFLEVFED
zebrafish Thyroid Hormone Receptor alpha (TRa), thraa (gene 30670), sequence (Q98867 whole entry, looked up, the tested form may be a part): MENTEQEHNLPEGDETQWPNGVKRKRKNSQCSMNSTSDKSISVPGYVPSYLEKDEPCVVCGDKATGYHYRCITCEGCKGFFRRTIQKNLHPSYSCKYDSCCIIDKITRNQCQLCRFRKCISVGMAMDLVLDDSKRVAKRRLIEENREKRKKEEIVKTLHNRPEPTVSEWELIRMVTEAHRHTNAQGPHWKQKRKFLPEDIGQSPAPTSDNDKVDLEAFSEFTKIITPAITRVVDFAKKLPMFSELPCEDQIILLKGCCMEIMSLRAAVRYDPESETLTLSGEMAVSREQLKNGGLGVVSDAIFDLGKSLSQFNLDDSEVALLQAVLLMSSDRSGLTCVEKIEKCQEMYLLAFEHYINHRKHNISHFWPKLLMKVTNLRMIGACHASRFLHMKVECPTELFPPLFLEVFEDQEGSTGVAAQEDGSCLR
mouse Peroxisome Proliferator-activated Receptor gamma (PPARg), Pparg (gene 19016), sequence (P37238 whole entry, looked up, the tested form may be a part): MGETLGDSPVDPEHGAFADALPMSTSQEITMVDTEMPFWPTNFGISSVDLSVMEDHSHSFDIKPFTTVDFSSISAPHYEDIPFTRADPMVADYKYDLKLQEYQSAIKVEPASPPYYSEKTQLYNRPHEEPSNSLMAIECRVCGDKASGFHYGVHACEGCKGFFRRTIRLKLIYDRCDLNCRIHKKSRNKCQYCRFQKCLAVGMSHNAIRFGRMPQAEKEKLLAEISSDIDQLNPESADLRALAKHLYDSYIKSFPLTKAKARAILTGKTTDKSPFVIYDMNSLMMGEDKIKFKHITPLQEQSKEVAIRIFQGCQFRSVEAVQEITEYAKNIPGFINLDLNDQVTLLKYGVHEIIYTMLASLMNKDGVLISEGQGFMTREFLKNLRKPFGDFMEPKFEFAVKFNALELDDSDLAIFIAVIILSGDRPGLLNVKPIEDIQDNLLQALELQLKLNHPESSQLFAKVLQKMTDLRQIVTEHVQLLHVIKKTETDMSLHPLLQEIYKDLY
Peroxisome proliferator-activated receptor gamma (Homo sapiens), sequence (P37231 whole entry, looked up, the tested form may be a part): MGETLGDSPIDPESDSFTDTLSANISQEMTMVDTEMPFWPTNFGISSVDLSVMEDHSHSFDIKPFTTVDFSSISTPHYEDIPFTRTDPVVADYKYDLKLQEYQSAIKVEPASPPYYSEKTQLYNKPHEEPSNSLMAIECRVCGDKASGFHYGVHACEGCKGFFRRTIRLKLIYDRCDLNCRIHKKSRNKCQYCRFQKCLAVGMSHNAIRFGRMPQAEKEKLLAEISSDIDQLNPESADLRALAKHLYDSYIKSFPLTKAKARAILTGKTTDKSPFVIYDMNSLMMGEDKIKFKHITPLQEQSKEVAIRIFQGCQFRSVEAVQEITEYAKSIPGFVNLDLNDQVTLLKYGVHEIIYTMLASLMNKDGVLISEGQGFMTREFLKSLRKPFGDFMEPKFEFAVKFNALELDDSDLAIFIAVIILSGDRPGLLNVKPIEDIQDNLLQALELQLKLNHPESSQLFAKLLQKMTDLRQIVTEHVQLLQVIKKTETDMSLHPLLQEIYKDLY
frog Thyroid hormone Receptor alpha (TRa), thra-a (gene 397942), sequence (P15204 whole entry, looked up, the tested form may be a part): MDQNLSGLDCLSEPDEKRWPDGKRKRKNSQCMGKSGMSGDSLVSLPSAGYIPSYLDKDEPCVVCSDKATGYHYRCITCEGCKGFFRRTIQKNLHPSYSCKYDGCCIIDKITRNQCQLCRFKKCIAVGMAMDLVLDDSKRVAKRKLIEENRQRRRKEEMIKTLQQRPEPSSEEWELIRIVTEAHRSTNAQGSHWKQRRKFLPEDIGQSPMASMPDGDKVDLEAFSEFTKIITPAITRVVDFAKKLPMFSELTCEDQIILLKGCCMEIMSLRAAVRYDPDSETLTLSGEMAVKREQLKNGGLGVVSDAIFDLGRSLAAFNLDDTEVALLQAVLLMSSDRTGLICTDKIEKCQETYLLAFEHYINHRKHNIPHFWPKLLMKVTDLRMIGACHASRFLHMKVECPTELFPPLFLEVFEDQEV
Nuclear receptor subfamily 1 group I member 2 (Mus musculus), sequence (O54915 whole entry, looked up, the tested form may be a part): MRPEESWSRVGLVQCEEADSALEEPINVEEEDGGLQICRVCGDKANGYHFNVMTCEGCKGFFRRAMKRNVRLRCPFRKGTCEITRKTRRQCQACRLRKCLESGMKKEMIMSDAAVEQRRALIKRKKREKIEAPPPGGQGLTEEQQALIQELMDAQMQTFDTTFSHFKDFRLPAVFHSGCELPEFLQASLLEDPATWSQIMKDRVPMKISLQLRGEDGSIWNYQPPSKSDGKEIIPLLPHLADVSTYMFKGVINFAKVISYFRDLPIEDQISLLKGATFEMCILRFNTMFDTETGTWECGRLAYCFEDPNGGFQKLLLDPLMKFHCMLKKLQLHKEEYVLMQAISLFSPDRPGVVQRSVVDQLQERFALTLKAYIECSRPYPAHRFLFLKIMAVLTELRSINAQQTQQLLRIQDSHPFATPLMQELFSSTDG

For `COc1ccc(C(=CC(=O)N2CCOCC2)c2ccc(Cl)cc2)cc1OC`, the result in [1], in [3], in assay [4], in assay [5], in assay [6] and in [8] was inactive. The call in assay [9], in assay [10], in [11], in assay [12], in assay [13] and in assay [14] was inactive. For the same compound, the call in [15] was inactive. The AC50 (commonly the concentration at which the activity in the assay is half-maximal) in [2] is 100 µM (active) and 54.2 µM (active); in assay [4] it was 52.4 µM (active); in assay [5], 19.8 µM (active); in assay [6], 29.3 µM (active); in assay [7] it was 4.65 µM (active) and 4.32 µM (active).

With `CCOP(=S)(OCC)Oc1ccc2c(C)c(Cl)c(=O)oc2c1`, the result in [1], in assay [16], in assay [9], in assay [10], in assay [11] and in assay [13] was inactive. The outcome in assay [14] and in assay [15] was inactive. In addition, the AC50 in [2] was 100 µM (active); in assay [5], 27 µM (active); in [6], 5.43 µM (active); in [7] it was 9.08 nM (active); in assay [17], 64.7 µM (active); in [18], 9.92 µM (active).

Take `CCOP(=S)(OCC)SCCSCC`: the outcome in assay [18] was inactive.

For `CC[C@H](C)[C@H]1O[C@]2(C=C[C@@H]1C)C[C@@H]1C[C@@H](C/C=C(\C)[C@@H](O[C@H]3C[C@H](OC)[C@@H](O[C@H]4C[C@H](OC)[C@@H](NC)[C@H](C)O4)[C@H](C)O3)[C@@H](C)/C=C/C=C3\CO[C@@H]4[C@H](O)C(C)=C[C@@H](C(=O)O1)[C@]34O)O2`, the AC50 in assay [18] is 13.3 µM (active).

Regarding `COc1cccc(C(=O)NN(C(=O)c2cc(C)cc(C)c2)C(C)(C)C)c1C`, the AC50 in assay [18] is 15.8 µM (active).

Turning to `CCCSP(=O)(OCC)Oc1ccc(Br)cc1Cl` (stereo not given), the result in assay [18] was inactive.

Consider `CC(C)N(C(=O)SCC(Cl)=C(Cl)Cl)C(C)C`, for which the AC50 in assay [18] was 21.1 µM (active).

For the compound `C#CC(C)(C)NC(=O)c1cc(Cl)cc(Cl)c1`, the values for the AC50 in assay [1], in [7] and in assay [14] were 27.6 µM (active), 26800 nM (active) and 26.8 µM (active), respectively. The compound was called inactive in [2], in assay [16], in assay [4], in [8], in assay [9] and in [17]. Moreover, the compound was classed as inactive in [10], in [11], in [13] and in assay [15].

The values above are taken from PubChem BioAssay (EPA / NIEHS).
